PubChem BioAssay (Tox21)
Where “and” joins values, the source holds several entries; their conditions need not be identical. Identical values can stand only once. Records with an inconclusive call do not appear. Where a structure was tested more than once in an assay, its records may differ in their call. Calls of active or inactive are those of the source. The call rests on the fitted dose curve; in most records, active means well fitted inhibition curve with a large enough effect in the repeat runs; inconclusive means weak or mixed curves; inactive means no such curve, though single readings can be large or run the other way.

Each compound was assayed against Estrogen receptor (Homo sapiens) (UniProt P03372) (assay: qHTS assay to identify small molecule antagonists of the estrogen receptor alpha (ER-alpha) signaling pathway using the BG1 cell line in the presence of 0.1 nM 17-beta-estradiol (AID 1259244; further: nearly all actives have a fitted effect of over 50% in size)). Conditions: VM7Luc4E2 (BG1) ERE-luciferase, antagonist mode, 0.1 nM E2, 22 h; series mostly up to 92.4 µM; activity change, negative = inhibition: at the top concentration.
Chain of Estrogen receptor (Homo sapiens) (P03372 whole entry, looked up): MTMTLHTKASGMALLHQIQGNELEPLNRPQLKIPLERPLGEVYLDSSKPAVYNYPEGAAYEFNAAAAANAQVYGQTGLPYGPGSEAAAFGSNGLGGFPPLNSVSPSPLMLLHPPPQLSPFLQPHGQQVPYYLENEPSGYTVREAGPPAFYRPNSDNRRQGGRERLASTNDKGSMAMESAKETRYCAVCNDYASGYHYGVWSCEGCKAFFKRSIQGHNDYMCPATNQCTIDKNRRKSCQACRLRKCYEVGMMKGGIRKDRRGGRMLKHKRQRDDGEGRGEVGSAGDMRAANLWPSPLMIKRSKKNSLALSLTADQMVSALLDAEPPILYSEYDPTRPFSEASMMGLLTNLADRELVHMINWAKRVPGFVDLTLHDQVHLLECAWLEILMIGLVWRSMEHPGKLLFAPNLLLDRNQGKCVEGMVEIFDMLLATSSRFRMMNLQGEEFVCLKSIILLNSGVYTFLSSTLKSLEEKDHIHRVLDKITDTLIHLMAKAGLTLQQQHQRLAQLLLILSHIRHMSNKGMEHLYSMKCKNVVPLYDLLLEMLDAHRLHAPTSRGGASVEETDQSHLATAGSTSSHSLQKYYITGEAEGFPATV
Source text: National Center for Advancing Translational Sciences [NCATS]
NIH Chemical Genomics Center [NCGC]
U.S. Environmental Protection Agency [EPA]
National Institutes of Environmental Health Sciences [NIEHS]
National Toxicology Program [NTP]
U.S. Food and Drug Administration [FDA]
Estrogen receptor (ER), a member of the nuclear hormone receptor plays an important role in development, metabolic homeostasis and reproduction. Two subtypes of ER, ER-alpha and ER-beta, have similar expression patterns with some uniqueness in both types. Endocrine disrupting chemicals (EDCs) and their interactions with steroid hormone receptors like ER causes disruption of normal endocrine function. Therefore, it is important to understand the effect of environmental chemicals in ER signaling pathway. For identifying ER antagonists, VM7Luc4E2 cell line was used to screen against Tox21 compound libraries.
VM7Luc4E2 cell line (provided by Denison MS, University of California) endogenously express full-length ER-alpha and is stably transfected with a plasmid containing four estrogen responsive elements (ERE) upstream of a luciferase reporter gene. The current screening for identification of ER-alpha inhibitors against Tox21 compound libraries used lower concentration (0.1 nM) of 17beta-Estradiol as a stimulator.
Tox21 Assay Protocol Summary:
VM7Luc4E2 cells were cultured in phenol red free assay medium containing 10% charcoal stripped FBS for 5 days prior to the assay. The cells were dispensed at 4,000 cells/well in 4 uL of assay medium into white wall/solid-bottom 1536-well plates (Corning Life Sciences, Corning, NY) using a Multidrop Combi (ThermoFisher Scientific, Waltham, MA) dispenser. After the assay plates were incubated at 37C and 5% CO2 for 24 hr, 23 nL of compounds dissolved in DMSO, positive controls or DMSO only was transferred to the assay plates by a Pintool station (Kalypsys, San Diego, CA). The transfer of compounds was followed by the addition of 1 uL of 0.1 nM (final concentration) agonist (17beta-Estradiol)/assay medium using a Flying Reagent Dispenser (FRD, Aurora Discovery, San Diego, CA). The plates were incubated at 37C and 5% CO2 for 22 hr. For luciferase reporter gene assay, 4 uL of ONE-Glo reagent (Promega Corporation, Madison, WI) was added to each well using the FRD and after 30 min incubation at room temperature luminescence intensity was measured using ViewLux plate reader (PerkinElmer, Shelton, CT).
On the % scale 0 is the no-effect control and ±100 the full control effect; potency means the concentration at half of the fitted maximal effect.

Structure (SMILES)	activity change, negative = inhibition	Potency
CCc1ccc(C2CCNCC2)cc1	1.9% [at 42.5 µM] (inactive)	
CCN(CCO)CCO	1.65% (inactive)	
COc1ccc(C=O)cc1O	1.46% (inactive)	
C[C@H](CN1CCOCC1)C(C(=O)N1CCCC1)(c1ccccc1)c1ccccc1	-20.5% (inactive)	
C=C1C[C@@H]2[C@H](CC[C@]3(C)C(=O)CC[C@@H]23)[C@@]2(C)C=CC(=O)C=C12	6.45% [at 42.5 µM] (inactive)	
N[C@@H]1C[C@H]1c1ccccc1	47.8% [at 42.5 µM] (inactive)	
CCOC1Oc2ccc(OS(C)(=O)=O)cc2C1(C)C (stereo not given)		54 µM (active)
N[C@@H](Cc1ccc(Oc2cc(I)c(O)c(I)c2)c(I)c1)C(=O)O	-4.82% [at 42.5 µM] (inactive)	
N#CN=C1SCCN1Cc1ccc(Cl)nc1	3.48% (inactive)	
NC(=O)OCCCc1ccccc1	4.86% [at 42.5 µM] (inactive)	
COc1ccc(CN2CCNCC2)c(OC)c1OC	8.39% [at 42.5 µM] (inactive)	
Cc1ccc(S(=O)(=O)N[C@@H](CCCCN)C(=O)CCl)cc1	0.577% [at 42.5 µM] (inactive)	
O=CCCl	3.5% (inactive)	
CCC1(c2ccccc2)CCC(=O)NC1=O (stereo not given)	-17.4% [at 42.5 µM] (inactive)	
O=C1C2CC=CCC2C(=O)N1SC(Cl)(Cl)Cl (stereo not given)		inactive and 26.9 µM (active)
O=C/C=C/c1ccco1	0.869% (inactive)	
CCOC(=O)C(Cl)Cc1cc(-n2nc(C)n(C(F)F)c2=O)c(F)cc1Cl (stereo not given)	-7.42% (inactive)	
CNC(=O)NC(O)C(Cl)(Cl)Cl (stereo not given)	4.01% [at 42.5 µM] (inactive)	
CC[C@H](O)C(C[C@H](C)N(C)C)(c1ccccc1)c1ccccc1	-22.7% (inactive)	
CCOP(=O)(CN(CCO)CCO)OCC	4.18% (inactive)	

Structure (SMILES)	activity change, negative = inhibition	Potency
CN(C)CCc1c[nH]c2cccc(OP(=O)(O)O)c12	-3.35% (inactive)	
O=[N+]([O-])CCO	0% (inactive)	
CC#Cc1cc(C)nc(Nc2ccccc2)n1	40.6% (inactive)	
Cc1cc(OC(=O)N(C)C)nn1C(=O)N(C)C	33.4% (inactive)	
O=c1[nH]c2ccccc2n1C1CCNCC1	-2.39% [at 42.5 µM] (inactive)	
CCSC(=O)Cl	21.6% (inactive)	
COP(=O)(O)OC	-9.26% (inactive)	
C[C@]12C=CC(=O)C=C1CC[C@@H]1[C@@H]2CC[C@@]2(C)[C@H]1CC[C@]2(C)O	-11.8% [at 42.5 µM] (inactive)	
CN(CCO)CCO	4.72% (inactive)	
CCC(CC)(CNC(=O)CCCO)c1cccc(OC)c1	0.725% [at 42.5 µM] (inactive)	
CCOP(=S)(OCC)Oc1ccc(Cl)cc1Cl	12.2% (inactive)	
CC(Cc1ccccc1)NCCCCl (stereo not given)	0.25% [at 42.5 µM] (inactive)	
CCNP(=S)(OC)O/C(C)=C/C(=O)OC(C)C (stereo not given)	-7.11% (inactive)	
N=C(N)[Se]	22.5% (inactive)	
CC[C@H](N)c1ccccc1	3.22% (inactive)	
CCCCCCC(=O)CCCCCC/C=C/C[C@@H](O)[C@H](O)[C@@](N)(CO)C(=O)O	5.03% [at 19 µM] (inactive)	
C#CCOC(=O)/C=C(C)/C=C/CC(C)CCCC(C)C (stereo not given)	-17.6% (inactive)	
CCC1(CC)C(=O)C=CNC1=O	-5.72% [at 42.5 µM] (inactive)	
NNCc1ccccc1	19.7% (inactive)	
COc1ccccc1OC	1.92% (inactive)	
